# Measured values: the supplement of paper PMC4022240
# ± gives the standard deviation.
# T1: HaloTag-ATRX ADD domain (163-292)
# T1 chain: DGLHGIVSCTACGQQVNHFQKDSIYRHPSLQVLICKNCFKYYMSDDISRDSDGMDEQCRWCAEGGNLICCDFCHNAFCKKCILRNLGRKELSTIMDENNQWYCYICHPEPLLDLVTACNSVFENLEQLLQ
# B1: H3 5-17 Q T A R Kac S T G G Kme3 A P R (peptide)
# chain: QTARKSTGGKAPR
# B2: H3 5-17 Q T A R Kme S T G G Kme3 A P R (peptide)
# chain: QTARKSTGGKAPR
# B3: H3 5-17 Q T A R Kme Sph T G G K A P R (peptide)
# chain: QTARKSTGGKAPR
# B4: H3 5-17 Q T A R Kac S T G G K A P R (peptide)
# chain: QTARKSTGGKAPR
# B5: H3 5-17 Q T A R Kac S Tph G G K A P R (peptide)
# chain: QTARKSTGGKAPR
# Tests used:
# Experiment in all cases: peptide microarray binding signal (635 nm), min-max normalized on array (fraction of array maximum); higher = stronger binding
# Settings in all cases: peptide region: H3 5-17
# [1] = biological target: T1, HaloTag-ATRX ADD domain (163-292)
# Description: (§1)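 Histone 13-mer peptides were synthesized as cellulose conjugates with a C-terminal 20-atom PEG linker and printed in triplicate on nitrocellulose. The sequence given is the unmodified backbone; PTMs (Kme1/2/3, Kac, Sph/Tph, Rme/Rme2a/Rme2s, Rcit) are listed in the label and the 'peptide modifications' condition. Slides were probed at 4 °C for 1 h with biotin-labelled (HQ)5-HaloTag reader fusions (ATRX-ADD, ING2-PHD) then streptavidin-Alexa647, or with rabbit histone antibodies then anti-rabbit Alexa647. The mean 635 nm signal of the triplicate spots was scaled 0-1 between the lowest and highest values on each array.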
# [2] = biological target: HaloTag-ING2 PHD (mouse Ing2 200-280)
# Description: as §1
# [3] = biological target: anti-H3K4me3 antibody ab8580
# Description: as §1
# [4] = biological target: anti-H3K9me3 antibody ab8898
# Description: as §1
# [5] = peptide modifications: H3K9ac H3K14me3, binder concentration: 1:2,000 dilution
# [6] = peptide modifications: H3K9ac H3K14me3, binder concentration: 1:10,000 dilution
# [7] = peptide modifications: H3K9me1 H3K14me3, binder concentration: 1:2,000 dilution
# [8] = peptide modifications: H3K9me1 H3K14me3, binder concentration: 1:10,000 dilution
# [9] = peptide modifications: H3K9me1 H3S10ph, binder concentration: 1:2,000 dilution
# [10] = peptide modifications: H3K9me1 H3S10ph, binder concentration: 1:10,000 dilution
# [11] = peptide modifications: H3K9ac, binder concentration: 1:2,000 dilution
# [12] = peptide modifications: H3K9ac, binder concentration: 1:10,000 dilution
# [13] = peptide modifications: H3K9ac H3T11ph, binder concentration: 1:2,000 dilution
# [14] = peptide modifications: H3K9ac H3T11ph, binder concentration: 1:10,000 dilution
binder,measurement,setting,value
B1,peptide microarray binding signal,"[1]; peptide modifications: H3K9ac H3K14me3, binder concentration: 50 nM",0.00755 ± 0.00045
same,peptide microarray binding signal,"[1]; peptide modifications: H3K9ac H3K14me3, binder concentration: 500 nM",0.0117 ± 0.00052
same,peptide microarray binding signal,"[2]; peptide modifications: H3K9ac H3K14me3, binder concentration: 10 nM",0.00758 ± 0.00031
same,peptide microarray binding signal,"[2]; peptide modifications: H3K9ac H3K14me3, binder concentration: 100 nM",0.00957 ± 0.00088
same,peptide microarray binding signal,[3]; [5],0.0161 ± 0.0026
same,peptide microarray binding signal,[3]; [6],0.0127 ± 0.0015
same,peptide microarray binding signal,[4]; [5],0.0416 ± 0.0084
same,peptide microarray binding signal,[4]; [6],0.0649 ± 0.082
B2,peptide microarray binding signal,"[1]; peptide modifications: H3K9me1 H3K14me3, binder concentration: 50 nM",0.00611 ± 0.00085
same,peptide microarray binding signal,"[1]; peptide modifications: H3K9me1 H3K14me3, binder concentration: 500 nM",0.011 ± 0.0017
same,peptide microarray binding signal,"[2]; peptide modifications: H3K9me1 H3K14me3, binder concentration: 10 nM",0.018 ± 0.003
same,peptide microarray binding signal,"[2]; peptide modifications: H3K9me1 H3K14me3, binder concentration: 100 nM",0.00935 ± 0.0036
same,peptide microarray binding signal,[3]; [7],0.0233 ± 0.01
same,peptide microarray binding signal,[3]; [8],0.0338 ± 0.015
same,peptide microarray binding signal,[4]; [7],0.0215 ± 0.0054
same,peptide microarray binding signal,[4]; [8],0.016 ± 0.0043
B3,peptide microarray binding signal,"[1]; peptide modifications: H3K9me1 H3S10ph, binder concentration: 50 nM",0.0069 ± 0.00042
same,peptide microarray binding signal,"[1]; peptide modifications: H3K9me1 H3S10ph, binder concentration: 500 nM",0.0164 ± 0.0026
same,peptide microarray binding signal,"[2]; peptide modifications: H3K9me1 H3S10ph, binder concentration: 10 nM",0.0181 ± 0.0013
same,peptide microarray binding signal,"[2]; peptide modifications: H3K9me1 H3S10ph, binder concentration: 100 nM",0.0405 ± 0.00099
same,peptide microarray binding signal,[3]; [9],0.00281 ± 0.00031
same,peptide microarray binding signal,[3]; [10],0.0028 ± 0.00019
same,peptide microarray binding signal,[4]; [9],0.0251 ± 0.0037
same,peptide microarray binding signal,[4]; [10],0.00865 ± 0.0014
B4,peptide microarray binding signal,"[1]; peptide modifications: H3K9ac, binder concentration: 50 nM",0.00263 ± 0.00033
same,peptide microarray binding signal,"[1]; peptide modifications: H3K9ac, binder concentration: 500 nM",0.00271 ± 0.00021
same,peptide microarray binding signal,"[2]; peptide modifications: H3K9ac, binder concentration: 10 nM",0.00352 ± 5e-05
same,peptide microarray binding signal,"[2]; peptide modifications: H3K9ac, binder concentration: 100 nM",0.002055 ± 2e-05
same,peptide microarray binding signal,[3]; [11],0.00123 ± 0.0001
same,peptide microarray binding signal,[3]; [12],0.00245 ± 0.00036
same,peptide microarray binding signal,[4]; [11],0.0011 ± 6.7e-05
same,peptide microarray binding signal,[4]; [12],0.00167 ± 7.4e-05
B5,peptide microarray binding signal,"[1]; peptide modifications: H3K9ac H3T11ph, binder concentration: 50 nM",0.00266 ± 6.1e-05
same,peptide microarray binding signal,"[1]; peptide modifications: H3K9ac H3T11ph, binder concentration: 500 nM",0.0107 ± 0.00079
same,peptide microarray binding signal,"[2]; peptide modifications: H3K9ac H3T11ph, binder concentration: 10 nM",0.00531 ± 0.00025
same,peptide microarray binding signal,"[2]; peptide modifications: H3K9ac H3T11ph, binder concentration: 100 nM",0.0213 ± 0.0014
same,peptide microarray binding signal,[3]; [13],0.000755 ± 2.5e-05
same,peptide microarray binding signal,[3]; [14],0.000171 ± 1.9e-06
same,peptide microarray binding signal,[4]; [13],0.00547 ± 0.00037
same,peptide microarray binding signal,[4]; [14],0.00271 ± 0.00015
